Source: PubChem (several laboratories)
PrPC surface inh: inhibitors of human cell surface prion protein PrPC; inhibition, % at 13.8 µM; P04156; TR-FRET read-out; hit rate 0.43% among 370,000; AID 720596; in the data active = inhibition above about 24%; also: 0% = median of the test wells and 100% = reference compound wells
SARS 3CLpro inh: SARS-CoV 3CLpro protease inhibition; recombinant SARS-CoV 3CLpro, quenched FRET peptide cleavage; inhibition, % at 6 µM; P0C6X7; hit rate 0.14% among 290,000; in the data active = inhibition above about 12%
PfHsp40 yeast: compounds rescuing yeast from Plasmodium falciparum HSP40 toxicity; S. cerevisiae expressing PfHsp40, growth rescue, ATP luminescence; hit rate 0.68% among 340,000; growth rescue, % at 12.5 µM; in the data active = growth rescue above about 28%, passing the limit was not always enough; inconclusive = no clear call, values can overlap the other calls;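 also: yeast W303a lacking pdr1 and pdr3 grown in galactose medium; growth measured after three days at 30 °C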
PrP 5UTR inh: suppresses PrP 5' UTR mRNA reporter expression; cell-based PrP 5' UTR mRNA reporter, plate reader; inhibition, % (concentration not given with the values); hit rate 0.35% among 340,000; in the data active = inhibition above about 52%; also: 0 = median of the neutral control wells
PriA SSB inh: blocks PriA binding to SSB C-terminal tail; AlphaScreen SSBct-PriA binding, biotinylated peptide; inhibition, % at 33 µM; hit rate 0.6% among 430,000; AID 1272365; in the data active = inhibition mostly above about 37%, no sharp cut-off; inactive = mostly below about 20%;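 also: plate controls were negative control peptide for no effect and reference peptide for full effect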
Vc quorum ag: inducers of Vibrio cholerae quorum light production without autoinducers. V. cholerae BH1578 lux reporter, luminescence, 6 h. activation, % at 18.7 µM. hit rate 0.16% among 350,000. AID 588436; in the data active = activation mostly above about 9.7%, no sharp cut-off; inconclusive = no clear call, values can overlap the other calls; inactive = mostly below about 3.7%
PrP 5UTR single: prion 5' UTR mRNA inhibition, cherry-pick retest | shares compounds with PrP 5UTR inh | cell-based prion protein 5' UTR reporter, plate reader | inhibition, % at 2.5 µM | hit rate 48% among 1,100; in the data active = inhibition above about 54%; inconclusive = no clear call, values can overlap the other calls
An asterisk follows results filed as active. A selection: hits, their analogues and other compounds. The true share with any hit is near 1.6%.

How did COC(=O)C(=O)C1CCc2c(Cl)cc(OC)c(OC)c2C1=O (stereo unspecified) do in these assays?
PrPC surface inh: -14; PfHsp40 yeast: 0; PrP 5UTR inh: 94*; PriA SSB inh: 7; Vc quorum ag: inactive; PrP 5UTR single: -16

How did Cc1nn(-c2ccccc2Cl)c(Cl)c1/C=N/Nc1nc2ccccc2s1 do in these assays?
PrPC surface inh: 6; SARS 3CLpro inh: 2; PfHsp40 yeast: inconclusive; PrP 5UTR inh: 87*; Vc quorum ag: 0; PrP 5UTR single: 81*

What do the screens show for `CCCCOc1ccc(C(=O)Nc2cccc(-c3cn4c(C)csc4n3)c2)cc1`?
PriA SSB inh: 1

What do the screens show for `CCOC(=O)C1(CC2CCCCO2)CCN(Cc2ccc(OC)cc2F)CC1` (stereo unspecified)?
PrPC surface inh: -6; SARS 3CLpro inh: -2; PfHsp40 yeast: 1; PrP 5UTR inh: 80*; PriA SSB inh: 2; Vc quorum ag: -1; PrP 5UTR single: -15

Results for COc1ccc(Br)cc1CNc1ccc(O)cc1 ?
PrPC surface inh: -11; SARS 3CLpro inh: -1; PfHsp40 yeast: -1; PrP 5UTR inh: -7; PriA SSB inh: 38; Vc quorum ag: 0

What do the screens show for `O=C(Nc1nnc(-c2ccccc2)o1)NC1CCCCC1`?
PrPC surface inh: 3; SARS 3CLpro inh: 1; PfHsp40 yeast: 0; PrP 5UTR inh: 78*; PriA SSB inh: 1; Vc quorum ag: 4; PrP 5UTR single: -23

What do the screens show for `c1ccc(-c2ccc(SCc3ccccn3)nn2)cc1`?
PriA SSB inh: 32

Results for O=C(NCC(c1cccc2ccccc12)N1CCCC1)c1ccccc1[N+](=O)[O-] (stereo unspecified) ?
PriA SSB inh: 12

Results for Cc1nn(C2CCS(=O)(=O)C2)c2nc(-c3cccs3)cc(C(=O)O)c12 (stereo unspecified) ?
PriA SSB inh: 7

Results for COC(=O)[C@@H]1C(c2ccccc2)(c2ccccc2)[C@@]1(C)C(=O)OC ?
PrPC surface inh: 12; SARS 3CLpro inh: 0; PfHsp40 yeast: 1; PrP 5UTR inh: -27; PriA SSB inh: -6; Vc quorum ag: 0

How did COc1ccccc1NC(=O)c1oc2ccccc2c1NC(=O)c1cc(OC)c(OC)c(OC)c1 do in these assays?
PrPC surface inh: 0; SARS 3CLpro inh: -2; PfHsp40 yeast: -1; PrP 5UTR inh: 56*; PriA SSB inh: -20; Vc quorum ag: 0; PrP 5UTR single: 84*

Results for Cc1ccc(-c2csc3ncnc(N4CCN(S(=O)(=O)c5ccc(C#N)cc5)CC4)c23)cc1 ?
PrPC surface inh: -1; Vc quorum ag: inactive

What do the screens show for `CCOC(=O)c1sc(NC(=O)C2CCN(c3cc(-n4cncn4)ncn3)CC2)nc1C`?
PriA SSB inh: -4

How did COc1cccc(-c2noc(CN3C(=O)C(C)Oc4ccccc43)n2)c1 (stereo unspecified) do in these assays?
PriA SSB inh: -13

Results for O=C(NCc1nc2ccccc2[nH]1)c1cccc([N+](=O)[O-])c1 ?
PriA SSB inh: 9

Results for O=C(O)CCn1cc(C=C2C(=O)NC(=S)NC2=O)c(-c2ccccc2)n1 ?
PrPC surface inh: -1; SARS 3CLpro inh: 0; PfHsp40 yeast: -2; PrP 5UTR inh: 74*; PriA SSB inh: 5; Vc quorum ag: 0; PrP 5UTR single: 0

How did CCOC(=O)CCc1c(C)c2ccc(OCC(=O)N3CCOCC3)c(C)c2oc1=O do in these assays?
PrPC surface inh: -5; SARS 3CLpro inh: -5; PfHsp40 yeast: 1; PrP 5UTR inh: 7; PriA SSB inh: -6; Vc quorum ag: inactive

Results for Cc1nn(-c2ccccc2)c(C)c1/C=N/NC(=O)c1cc(-c2cccs2)[nH]n1 ?
PrPC surface inh: 13; SARS 3CLpro inh: 5; PfHsp40 yeast: 2; PrP 5UTR inh: 68*; Vc quorum ag: inactive; PrP 5UTR single: 78*

Results for COc1ccccc1C(=O)O/N=C(\N)c1ccccn1 ?
PrPC surface inh: -7; SARS 3CLpro inh: 2; PfHsp40 yeast: -2; PrP 5UTR inh: -67; PriA SSB inh: inactive; Vc quorum ag: 0

What do the screens show for `CSC(=Nc1ccccc1)N=C(SCc1ccccc1)N(C)C`?
PrPC surface inh: -11; PfHsp40 yeast: -1; PrP 5UTR inh: 74*; PriA SSB inh: -13; Vc quorum ag: -6; PrP 5UTR single: 39

What do the screens show for `CN=c1scc(-c2cccs2)n1/N=C/c1ccccc1O`?
PrPC surface inh: -3; SARS 3CLpro inh: 2; PfHsp40 yeast: -2; PrP 5UTR inh: 94*; Vc quorum ag: 0; PrP 5UTR single: 90*

Results for S=c1[nH]nc(CCn2c3ccccc3c3ccccc32)n1Cc1ccco1 ?
PriA SSB inh: 15

How did c1nc(CCO[C@H]2CCCCO2)cc2cc3c(cc12)OCO3 do in these assays?
PrPC surface inh: 4; PfHsp40 yeast: 1; PrP 5UTR inh: 63*; PriA SSB inh: -9; Vc quorum ag: inactive; PrP 5UTR single: 36

How did Cn1nc(-c2ccc(C(=O)NCC3CCCO3)cc2)c2ccccc2c1=O (stereo unspecified) do in these assays?
PrPC surface inh: -8; SARS 3CLpro inh: -5; PfHsp40 yeast: 0; PrP 5UTR inh: -11; PriA SSB inh: -1; Vc quorum ag: -1

Results for CC(O)CNc1ncnc2nc[nH]c12 (stereo unspecified) ?
PrPC surface inh: -1; SARS 3CLpro inh: 0; PfHsp40 yeast: 2; PrP 5UTR inh: -20; PriA SSB inh: -8; Vc quorum ag: inactive

Results for O=C(Nc1cccc(N2CCCS2(=O)=O)c1)C1CC1 ?
PriA SSB inh: -13

What do the screens show for `CCN1C(=O)N[C@@H](CCc2ccccc2)[C@H](C(C)=O)[C@H]1C`?
PrPC surface inh: -3; PfHsp40 yeast: -3; PrP 5UTR inh: 66*; PriA SSB inh: -7; Vc quorum ag: inactive; PrP 5UTR single: -26

How did COc1cccc(CNC(=O)c2ccc3c(c2)N(C)CCS3)c1OC do in these assays?
PrPC surface inh: 13; SARS 3CLpro inh: 1; PfHsp40 yeast: 1; PrP 5UTR inh: 59*; PriA SSB inh: -1; Vc quorum ag: inactive; PrP 5UTR single: -30

How did O=C(COc1ccccc1F)Nc1cc(OCc2ccc3c(c2)OCO3)ncn1 do in these assays?
PriA SSB inh: -14

How did CC(C)(S)[C@@H](N)C(=O)O do in these assays?
PrPC surface inh: -2; SARS 3CLpro inh: 2; PfHsp40 yeast: 1; PrP 5UTR inh: 64*; PriA SSB inh: -18; Vc quorum ag: 10; PrP 5UTR single: 10

Results for CCc1c2c(nc3ccc(OC(=O)N4CCC(N5CCCCC5)CC4)cc13)-c1cc3c(c(=O)n1C2)COC(=O)[C@]3(O)CC ?
PrPC surface inh: -6; PfHsp40 yeast: 0; PrP 5UTR inh: 65*; PriA SSB inh: 15; Vc quorum ag: 4; PrP 5UTR single: 74*
